{"source": "PubChem BioAssay AID777", "about": "(Sanford-Burnham Center for Chemical Genomics, 2007)", "note": "Screen size: about 96,000 compounds; about 19,000 (20%) were called active.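 The calls were made as follows: active = blocking of liver enzyme CYP2C9 beyond about 50% at 5 µM (limit read from the data); inactive = the rest.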 Not all results are given here.", "data": [{"target": "Cytochrome P450 2C9 (Homo sapiens) (UniProt P11712)", "sequence (P11712 whole entry, looked up)": "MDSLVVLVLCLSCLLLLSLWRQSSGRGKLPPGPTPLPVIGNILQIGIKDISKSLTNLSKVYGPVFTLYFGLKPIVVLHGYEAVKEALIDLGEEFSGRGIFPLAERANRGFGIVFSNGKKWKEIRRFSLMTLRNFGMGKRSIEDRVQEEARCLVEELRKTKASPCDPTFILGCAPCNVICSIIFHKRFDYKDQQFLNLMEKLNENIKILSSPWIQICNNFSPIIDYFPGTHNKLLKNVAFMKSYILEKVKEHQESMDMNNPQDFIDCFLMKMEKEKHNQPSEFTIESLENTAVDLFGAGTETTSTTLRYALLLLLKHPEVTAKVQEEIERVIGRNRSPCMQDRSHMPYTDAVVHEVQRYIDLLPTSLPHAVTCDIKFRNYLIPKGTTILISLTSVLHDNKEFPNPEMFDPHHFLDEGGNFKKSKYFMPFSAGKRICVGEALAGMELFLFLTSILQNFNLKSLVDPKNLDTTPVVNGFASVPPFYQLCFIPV", "test": "blockers of cytochrome P450 2C9 activity – biochemical, luminescence, ADME assay, primary screen (AID 777)", "settings": "CYP2C9 Supersomes, luciferin-H conversion, at 5 µM, active compounds read high", "values": [{"smiles": "Cc1cc(Cl)ccc1N1C(=O)CC(SCCC(=O)O)C1=O", "note": "(configuration not stated)", "inhibition": "35.2% (inactive)"}, {"smiles": "C=CCn1c(SCc2cc(C(=O)OC)c(C)o2)nnc1-c1ccncc1", "inhibition": "57.4% (active)"}, {"smiles": "O=C(O)[C@@H]1CCCN1c1ncnc2sc3c(c12)CCC3", "inhibition": "4.9% (inactive)"}, {"smiles": "Cc1ccc(C)c(NC(=O)C2CC(=O)N(C(C)C)C2)c1", "note": "(configuration not stated)", "inhibition": "-14.4% (inactive)"}, {"smiles": "CCc1ccccc1NC(=O)c1cccs1", "inhibition": "-6.7% (inactive)"}, {"smiles": "COc1ccccc1-n1cnc2cc(NS(=O)(=O)c3ccccc3)ccc21", "inhibition": "82.5% (active)"}, {"smiles": "O=C(c1ccccc1)N1CCN(C(=O)N2CCCCC2)CC1", "inhibition": "1.9% (inactive)"}, {"smiles": "CCOc1ccccc1C1CC(c2ccc(Cl)cc2)Nc2nc(N)nn21", "note": "(configuration not stated)", "inhibition": "51.1% (active)"}, {"smiles": "CCOc1ccc(S(=O)(=O)NCC2CCCO2)cc1", "note": "(configuration not stated)", "inhibition": "7.4% (inactive)"}, {"smiles": "COc1cc(OC)cc(C(=O)NC(=S)N2CCN(c3ccc(C(F)(F)F)cc3[N+](=O)[O-])CC2)c1", "inhibition": "13.9% (inactive)"}, {"smiles": "COc1ccc(/C(O)=C2/C(=O)C(=O)N(CC3CCCO3)C2c2ccc(OC)c(OC)c2)cc1", "note": "(configuration not stated)", "inhibition": "35.9% (inactive)"}, {"smiles": "Cc1ccc(Cc2cnc(N)s2)o1", "inhibition": "3% (inactive)"}, {"smiles": "Cc1nn(-c2ncc(C(F)(F)F)cc2Cl)c(=O)n1-c1ccccc1", "inhibition": "-45.3% (inactive)"}, {"smiles": "Cc1ccc(S(=O)(=O)NCCSC(C)(C)C)cc1", "inhibition": "23.6% (inactive)"}, {"smiles": "Cc1ccc(NC(=S)NC(NC(=O)Cc2cccc3ccccc23)C(Cl)(Cl)Cl)cc1", "note": "(configuration not stated)", "inhibition": "96.6% (active)"}, {"smiles": "Oc1ccc(/C=N/NC2=NCCCCC2)c(O)c1", "inhibition": "-17.7% (inactive)"}, {"smiles": "CC(C)(C)C(=O)Nc1ccc(C(=O)N/N=C/c2ccccc2OC(=O)c2ccc(Cl)cc2Cl)cc1", "inhibition": "21.5% (inactive)"}, {"smiles": "COc1cccc(-c2nnc(SCCOc3ccc4c(C)cc(=O)oc4c3)o2)c1", "inhibition": "42.3% (inactive)"}, {"smiles": "Cc1nc2ccc(S(=O)(=O)NCC(=O)NCCN3CCCCC3C)cc2s1", "note": "(configuration not stated)", "inhibition": "8.5% (inactive)"}, {"smiles": "COc1ccc(C(c2nnnn2Cc2cccs2)N2CCN(c3ccccc3)CC2)cc1OC", "note": "(configuration not stated)", "inhibition": "61.5% (active)"}, {"smiles": "CN1CC(c2ccccc2)C2(COc3ccccc3C2=O)C12C(=O)Nc1ccccc12", "note": "(configuration not stated)", "inhibition": "20.5% (inactive)"}, {"smiles": "O=C(CNC(=O)c1ccco1)OCC(=O)c1ccccc1", "inhibition": "-2.5% (inactive)"}, {"smiles": "CCN(CC)C(=O)CSc1nnc(-c2ccc(S(=O)(=O)NCc3ccccc3Cl)cc2)o1", "inhibition": "25.8% (inactive)"}, {"smiles": "O=C(c1ccc(Cl)cc1)c1ccc(OCC(O)CN2CCCCC2)cc1", "note": "(configuration not stated)", "inhibition": "7.1% (inactive)"}, {"smiles": "CN1c2ccccc2-c2nc3ccccc3n2C1c1ccco1", "note": "(configuration not stated)", "inhibition": "45.9% (inactive)"}, {"smiles": "COC(=O)Cn1nc(-c2ccccc2)c2cc(Cl)ccc21", "inhibition": "25.2% (inactive)"}, {"smiles": "CC(=O)Oc1cccc(N2C(=O)CC(Nc3ccc(N4CCOCC4)cc3)C2=O)c1", "note": "(configuration not stated)", "inhibition": "19.9% (inactive)"}, {"smiles": "COc1ccc(-n2nnc3c(=O)n(CC(=O)OCc4ccccc4)cnc32)cc1", "inhibition": "-16% (inactive)"}, {"smiles": "CC1(C)CC(=O)C=C(NCCCNC2CCCCC2)C1", "inhibition": "1% (inactive)"}, {"smiles": "O=C(Cc1cccc2ccccc12)Nc1ccc2oc(-c3ccccc3)nc2c1", "inhibition": "20.1% (inactive)"}, {"smiles": "CCOC(=O)c1nc(N)sc1C(=O)OCC", "inhibition": "4.2% (inactive)"}, {"smiles": "COc1ccc2c(c1)CCc1c(C(=O)Nc3c(C)n(C)n(-c4ccccc4)c3=O)noc1-2", "inhibition": "14% (inactive)"}, {"smiles": "CC1CCc2c(sc3c2C2=NS(=O)(=O)CCN2C=N3)C1", "note": "(configuration not stated)", "inhibition": "6.8% (inactive)"}, {"smiles": "N#Cc1nc(COc2ccc(-c3ccccc3)cc2)oc1NCc1cccnc1", "inhibition": "70.7% (active)"}, {"smiles": "CC1Cc2ccccc2N1CC(=O)Nc1ccc2c(c1)OC(F)(F)O2", "note": "(configuration not stated)", "inhibition": "71.6% (active)"}, {"smiles": "C=CCn1c(SCC(=O)c2ccc(Br)cc2)nnc1C(C)NC(=O)Cc1ccc(OC)cc1", "note": "(configuration not stated)", "inhibition": "30.7% (inactive)"}, {"smiles": "CCCc1[nH]nc2c1C(c1ccc(OC(=O)c3ccco3)cc1)C(C#N)=C(N)O2", "note": "(configuration not stated)", "inhibition": "52% (active)"}, {"smiles": "CCOc1ccc2c(c1)cc(CN(C(=O)CC)C1CCCCC1)c1nnnn12", "inhibition": "35.6% (inactive)"}, {"smiles": "COc1ccc(NC(=O)C2CCCN(S(=O)(=O)c3cccc4cccnc34)C2)cc1OC", "note": "(configuration not stated)", "inhibition": "-15.1% (inactive)"}, {"smiles": "O=C(NC1CCCCC1)C1c2ccccc2C(=O)N1Cc1ccco1", "note": "(configuration not stated)", "inhibition": "6.7% (inactive)"}, {"smiles": "CCn1c(SCc2ccc(C)cc2)nnc1-c1nn(-c2ccccc2)ccc1=O", "inhibition": "5% (inactive)"}, {"smiles": "C/C(=N\\NS(=O)(=O)c1cccc([N+](=O)[O-])c1)c1cc2ccccc2o1", "inhibition": "91.4% (active)"}, {"smiles": "Cc1cccn2c(=O)c3cc(C(=O)N4COCC4(C)C)n(C)c3nc12", "inhibition": "-0.4% (inactive)"}, {"smiles": "COc1cc(C2C3C(=O)N(c4ccccc4)C(=O)C3ON2c2ccccc2)ccc1O", "note": "(configuration not stated)", "inhibition": "69.1% (active)"}, {"smiles": "Cn1c(SCC(=O)Nc2cccc(O)c2)nnc1-c1ccc(S(=O)(=O)N2CCOCC2)cc1", "inhibition": "7.5% (inactive)"}, {"smiles": "O=C1CCCc2c1nc(-c1cccc(Cl)c1)n2O", "inhibition": "11.3% (inactive)"}, {"smiles": "Cc1nc2nc(COc3ccccc3)[nH]n2c(=O)c1C", "inhibition": "1.1% (inactive)"}, {"smiles": "O=S(=O)(Nc1ccc(Oc2ncccn2)c(Cl)c1)c1ccc(F)cc1", "inhibition": "99.7% (active)"}, {"smiles": "CC(C)c1ccc(OCC(O)Cn2cnc3ccccc32)cc1", "note": "(configuration not stated)", "inhibition": "8.1% (inactive)"}, {"smiles": "COc1ccc(C(C#N)Nc2ccccc2C)cc1", "note": "(configuration not stated)", "inhibition": "4.4% (inactive)"}, {"smiles": "Cc1ccc(S(=O)(=O)NCC(=O)N(CC(=O)NC2CCCCC2)Cc2ccco2)cc1", "inhibition": "10.4% (inactive)"}, {"smiles": "Cc1ccc(Nc2nc(C)cc(C)c2C(N)=O)cc1", "inhibition": "6.2% (inactive)"}, {"smiles": "CCOc1ccc(NCCC(=O)c2ccc3c(c2)OCO3)cc1", "inhibition": "63.8% (active)"}, {"smiles": "Cc1ccc(-c2nnc(C)c(N3CC(C)OC(C)C3)n2)cc1", "note": "(configuration not stated)", "inhibition": "17.3% (inactive)"}, {"smiles": "Cc1cccc(CCNS(=O)(=O)c2ccc(S(=O)(=O)NC3CCCC3)cc2)c1", "inhibition": "65.4% (active)"}, {"smiles": "Cc1ccc(C(=O)CSc2nc3ccccc3c(=O)n2N)o1", "inhibition": "34.2% (inactive)"}, {"smiles": "CC1Oc2ccccc2N(Cc2cccnc2)C1=O", "note": "(configuration not stated)", "inhibition": "14% (inactive)"}, {"smiles": "CCCn1nnnc1NC(=O)COc1ccc(Cl)cc1C", "inhibition": "46.7% (inactive)"}, {"smiles": "Cc1ccccc1OCC(=O)NCC(=O)OCC(=O)c1ccc2ccccc2c1", "inhibition": "-61.4% (inactive)"}, {"smiles": "O=C(Cn1nnc(-c2ccc(CN3CCOCC3)cc2)n1)NC1CCCCC1", "inhibition": "25.3% (inactive)"}, {"smiles": "O=C(CN1CCSCC1)N/N=C/c1ccc(F)cc1F", "inhibition": "7.6% (inactive)"}, {"smiles": "COc1ccc(CN2CN(C(C)C)CSC2=S)cc1", "inhibition": "34% (inactive)"}]}]}
